± gives the standard deviation of the averaged measurements.
Experiments:
DLD1 [1] = experiment: cell viability (CellTiter-Glo) relative to plate median (fraction of plate median); higher = more viable cells; details: 5 µM; treatment time 24 h; reporter: 7TFP
Method in brief: (§1)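 Luminescence, normalised well by well to the plate median, is tabulated as a mean of independent replicates. There were two replicates, run on colorectal cancer lines stably transduced with lentiviral TCF/Wnt firefly luciferase reporters and dosed with library compounds at a final 5 µM for 24 h. Readouts were firefly luciferase or CellTiterGlo on parallel plates.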

HCT116 = experiment: as above; details: 5 µM; treatment time 24 h; reporter: TCF4/Wnt
Method in brief: as §1

SW480 [2] = experiment: as above; details: 5 µM; treatment time 24 h; reporter: 7TFP
Method in brief: as §1

DLD1 [3] = experiment: TCF/Wnt firefly luciferase reporter signal relative to plate median (fraction of plate median); higher = higher Wnt reporter signal; details: 5 µM; treatment time 24 h; reporter: 7TFP
Method in brief: as §1

SW480 [4] = experiment: as above; details: 5 µM; treatment time 24 h; reporter: 7TFP
Method in brief: as §1

Structure (SMILES) | cell viability (DLD1 [1]) | cell viability (HCT116) | cell viability (SW480 [2]) | TCF/Wnt firefly luciferase reporter signal (DLD1 [3]) | TCF/Wnt firefly luciferase reporter signal (SW480 [4])
Cc1cccc(Nc2ccccc2C(=O)O)c1C | 1.03 ± 0.1 | 1 ± 0.038 | 1.07 ± 0.014 | 0.927 ± 0.052 | 1.01 ± 0.089
CCC(=O)O[C@H]1[C@H](O[C@@H]2[C@@H](C)[C@H](O[C@H]3C[C@@](C)(OC)[C@@H](O)[C@H](C)O3)[C@@H](C)C(=O)O[C@H](CC)[C@@](C)(O)[C@H](O)[C@@H](C)C(=O)[C@H](C)C[C@@]2(C)O)O[C@H](C)C[C@@H]1N(C)C | 0.989 ± 0.058 | 0.93 ± 0.011 | 1.01 ± 0.016 | 0.9955 ± 0.0064 | 1.11 ± 0.014
C[C@@](Cc1ccc(O)c(O)c1)(NN)C(=O)O | 1.01 ± 0.015 | 0.981 ± 0.098 | 1.02 ± 0.067 | 0.8725 ± 0.005 | 0.95 ± 0.13
COc1cc2c(=O)c(-c3ccc4c(c3)OCO4)coc2c(OC)c1OC | 1.05 ± 0.05 | 1.01 ± 0.073 | 1 ± 0.011 | 0.94 ± 0.05 | 0.922 ± 0.026
COc1ccc2cc1Oc1ccc(cc1)C[C@H]1c3cc(c(OC)cc3CCN1C)Oc1c(OC)c(OC)cc3c1[C@H](C2)N(C)CC3 | 1.04 ± 0.13 | 0.897 ± 0.15 | 1.215 ± 0.0071 | 0.948 ± 0.025 | 0.889 ± 0.071
C#CCCCCCCCCCCCC(O)CC(O)CO.C=CCCCCCCCCCCCC(O)CC(O)CO (stereo not given) | 1.015 ± 0.0071 | 0.974 ± 0.0099 | 1.01 ± 0.051 | 1.05 ± 0.18 | 0.974 ± 0.11
CCCn1c(=O)c2[nH]c(C3CCCC3)nc2n(CCC)c1=O | 0.998 ± 0.059 | 1.03 ± 0.047 | 1.02 ± 0.037 | 1.04 ± 0.16 | 0.968 ± 0.073
COc1cc(O)c2c(=O)cc(C)oc2c1CC=C(C)C | 1.04 ± 0.057 | 1.06 ± 0.078 | 1.04 ± 0.035 | 0.91 ± 0.04 | 0.991 ± 0.15
CCCCOc1ccc(C(=O)CCN2CCCCC2)cc1 | 0.832 ± 0.12 | 0.87 ± 0.033 | 0.931 ± 0.045 | 1.09 ± 0.23 | 1.17 ± 0.092
COc1cc2c(cc1OC)[C@@H]1Cc3ccc(OC)c(OC)c3CN1CC2 | 0.97 ± 0.085 | 0.941 ± 0.038 | 0.9275 ± 0.0035 | 1.17 ± 0.18 | 1.03 ± 0.028
C[C@H]1COC2=C1C(=O)C(=O)c1c2ccc2c1CCCC2(C)C | 1.15 ± 0.2 | 1.12 ± 0.042 | 1.08 ± 0.014 | 1.05 ± 0.096 | 0.906 ± 0.12
OCc1cccnc1 | 0.978 ± 0.088 | 1.05 ± 0.17 | 0.934 ± 0.016 | 0.988 ± 0.12 | 0.917 ± 0.017
O=C(CCc1ccc(O)cc1)c1c(O)cc(O)cc1O[C@@H]1OC(CO)[C@@H](O)[C@@H](O)C1O (stereo not given in full) | 1.07 ± 0.064 | 1.01 ± 0.016 | 1.03 ± 0.021 | 0.909 ± 0.033 | 1.06 ± 0.092
COC(=O)C1=C(C)NC(C)=C(C(=O)OC)C1c1ccccc1[N+](=O)[O-] | 1.05 ± 0.14 | 0.995 ± 0.11 | 1.06 ± 0.028 | 1.04 ± 0.11 | 1.06 ± 0.078
CCN1CCN(C(=O)N[C@@H](C(=O)N[C@@H]2C(=O)N3C(C(=O)O)=C(CSc4nnnn4C)CS[C@H]23)c2ccc(O)cc2)C(=O)C1=O | 0.973 ± 0.053 | 1.06 ± 0.035 | 0.951 ± 0.023 | 0.886 ± 0.042 | 1.01 ± 0.098
COc1ccc(-c2coc3c(OC)c(OC)cc(O)c3c2=O)cc1 | 1.01 ± 0.017 | 1.07 ± 0.014 | 0.995 ± 0.021 | 1.08 ± 0.064 | 0.98 ± 0.042
O=C(O)c1ccccc1OP(=O)(O)O | 0.9465 ± 0.0035 | 0.9665 ± 0.0092 | 0.911 ± 0.028 | 0.939 ± 0.042 | 0.932 ± 0.04
COc1ccc(NS(=O)(=O)c2ccc(N)cc2)nn1 | 0.99 ± 0.057 | 1.09 ± 0.042 | 1.02 ± 0.032 | 1.12 ± 0.19 | 0.914 ± 0.14
CCc1ccc(CCOc2ccc(CC3SC(=O)NC3=O)cc2)nc1 (stereo not given) | 0.923 ± 0.048 | 0.904 ± 0.07 | 0.983 ± 0.096 | 1.015 ± 0.0071 | 1.07 ± 0.057
COc1cc2ccc(=O)oc2c(O)c1O | 0.945 ± 0.077 | 0.908 ± 0.061 | 0.966 ± 0.062 | 1.04 ± 0.042 | 0.9995 ± 0.00071
CC(C)=CCOc1cc2oc(=O)ccc2cc1O | 1.08 ± 0.014 | 1.19 ± 0.11 | 1.04 ± 0.028 | 1.005 ± 0.0071 | 1.07 ± 0.064
O=c1ccc2ccccc2o1 | 0.985 ± 0.11 | 1.01 ± 0.029 | 0.976 ± 0.014 | 1.09 ± 0.014 | 0.984 ± 0.018
CC(Cc1cccc(C(F)(F)F)c1)NCCOC(=O)c1ccccc1 (stereo not given) | 0.984 ± 0.023 | 0.993 ± 0.011 | 0.955 ± 0.032 | 1.22 ± 0.057 | 1.14 ± 0.021
N[C@H]1Cc2ccc(cc2)C(=O)[C@@H]2C[C@@H](O)CN2C1=O [cyclo(4-hydroxyprolyl-phenylalanyl)] | 0.951 ± 0.023 | 0.907 ± 0.16 | 0.956 ± 0.016 | 0.915 ± 0.18 | 1.03 ± 0.028
CCCCCCCCCCCC[C@@H](C(=O)O)[C@H](C)C(=O)O | 1.005 ± 0.0071 | 1.08 ± 0.25 | 1 ± 0.028 | 0.944 ± 0.11 | 1.03
CN(C)CCCN1c2ccccc2CCc2ccc(Cl)cc21 | 1.04 | 0.984 ± 0.051 | 1.06 ± 0.021 | 1.06 ± 0.1 | 1.01 ± 0.055
C=CC1=C(C)/C(=C/c2[nH]c(Cc3[nH]c(/C=C4\NC(=O)C(C)=C4C=C)c(C)c3CCC(=O)O)c(CCC(=O)O)c2C)NC1=O | 1.04 ± 0.087 | 1.03 | 0.98 ± 0.018 | 0.964 ± 0.15 | 0.936 ± 0.018
COc1c(CC(=O)c2cc3c(cc2O)OC(C)(C)C(O)C3)ccc2c1C=CC(C)(C)O2 (stereo not given) | 1.02 ± 0.03 | 1.02 ± 0.035 | 0.911 ± 0.021 | 0.941 ± 0.039 | 0.929 ± 0.08
CC(N/C(=N\C#N)Nc1ccncc1)C(C)(C)C (stereo not given) | 0.99 ± 0.043 | 0.904 ± 0.0014 | 0.989 ± 0.1 | 0.799 ± 0.04 | 0.941 ± 0.073
CC[C@H](CC[C@@H](C)[C@H]1CC[C@H]2[C@@H]3CC=C4C[C@@H](O)CC[C@]4(C)[C@H]3CC[C@]12C)C(C)C [beta-SITOSTEROL] | 1.07 ± 0.13 | 1.03 ± 0.035 | 1.13 ± 0.014 | 0.872 ± 0.0028 | 1.02 ± 0.035

Source: the supplement of paper PMC6522484
